Inconclusive results are not listed. A number with no mark means an inactive call. Active and inactive are the calls of the source. Calls follow the shape of the dose curve; as a rule, active = well fitted cell-killing curve with a large enough effect; inconclusive = small, poorly fitted or top-dose-only effect, or effect the other way; inactive = no such curve, though single readings can be large or run the other way.
% is scaled to controls: 0 for no effect and ±100 for the full control effect; potency is read from the fitted curve at half-maximal effect.

The test system of this test is Es-2. In words: Confirmatory qHTS for gynecologic anti-cancer compounds from libraries of approved drugs and bioactive compounds. Also: nearly all actives have a fitted effect of over 55% in size. The note with it: gynecologic cancer cell panel viability, ATPlite luminescence, 48 h; series mostly up to 57.6 µM; activity change, negative = viability loss: at the top concentration. Summed up: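 IC50 values derive from an ATPlite ATP-content luminescence assay following 48 h treatment at 37 C. Each compound ran as an 11-concentration, threefold series (57.5 uM to 0.977 nM); HEK 293T served as control line for selectivity index.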
Background: In qHTS, concentration-response curves come from the screen itself.
As for `Cc1[nH]c2ccccc2c1CCNCc1ccc(/C=C/C(=O)NO)cc1`, the Potency is 0.172 µM (active).

Regarding `NC(=O)c1cnc(-c2ccc(C3(N)CCC3)cc2)c(-c2ccccc2)c1`, the Potency was 24.3 µM (active).

For `O=C(O)c1ccc(Nc2ncc3c(n2)-c2ccc(Cl)cc2C(c2c(F)cccc2F)=NC3)cc1`, the “activity change, negative = viability loss” value was 5.57%.

For the compound `Cc1nc(N)nc(N)c1-c1ccc(Cl)c(Cl)c1`, the Potency was 1.37 µM (active).

For `COc1ccc2c(c1OC)C(=O)O[C@@H]2[C@H]1c2c(cc3c(c2OC)OCO3)CCN1C`, the “activity change, negative = viability loss” value was -1.17%.

In the case of `Nc1ccccc1NC(=O)c1ccc(CNc2nccc(-c3cccnc3)n2)cc1`, the Potency was 2.43 µM (active).

Regarding `CCCCN(CCCC)C(=O)CN1C[C@H](c2ccc3c(c2)OCO3)[C@@H](C(=O)O)[C@@H]1c1ccc(OC)cc1`, the “activity change, negative = viability loss” value was 20.6%.

`CNC(=O)c1ccccc1Sc1ccc2c(/C=C/c3ccccn3)n[nH]c2c1`: the Potency is 19.3 µM (active).

Turning to `COc1cc2c(cc1-c1c(C)noc1C)ncc1[nH]c(=O)n(C(C)c3ccccn3)c12` (configuration not stated), the Potency is 2.17 µM (active).

As to `CS(=O)(=O)c1ccc(-c2cnc(N)c(C(=O)Nc3ccccc3)n2)cc1`, the “activity change, negative = viability loss” value is -16.2%.

For the compound `OCCNC1CCCc2c1[nH]c1ccc(-c3ccccc3)cc21` (configuration not stated), the Potency was 19.3 µM (active).

In the case of `CC(C)C[C@H](NC(=O)[C@@H](NC(=O)c1cccc(-c2ccccc2)n1)[C@@H](C)O)B(O)O`, the Potency is 0.0685 µM (active).

As to `COc1cc2ncnc(Nc3ccc(F)c(Cl)c3)c2cc1OCCCN1CCOCC1`, the “activity change, negative = viability loss” value is -2.6%.

In the case of `CC(C)Oc1ccc2c(=O)c(-c3ccccc3)coc2c1`, the Potency is 9.68 µM (active).

As to `Cn1cnc2c(F)c(Nc3ccc(Br)cc3Cl)c(C(=O)NOCCO)cc21`, the Potency was 6.85 µM (active).

On to `Cn1cc(-c2[nH]c3cc(NC(=O)[C@H](N)C4CCCCC4)cc4c3c2C=NNC4=O)cn1`, for which the Potency was 6.85 µM (active).

For `N#CC1(c2cccc(C(=O)Nc3cc(Oc4ccc5nc(NC(=O)C6CC6)sc5n4)ccc3F)c2Cl)CC1`, the Potency was 5.44 µM (active).

Take `CN(NC(=O)CC(=O)NN(C)C(=S)c1ccccc1)C(=S)c1ccccc1`: the Potency is 0.611 µM (active).

For the compound `Cc1ccc(C(=O)Nc2ccc(CN3CCN(C)CC3)c(C(F)(F)F)c2)cc1C#Cc1cnc2[nH]ncc2c1`, the Potency was 0.306 µM (active).

Take `Cc1cc(Nc2nc(N[C@@H](C)c3ncc(F)cn3)ncc2Cl)n[nH]1`: the “activity change, negative = viability loss” value was -7.91%.

In the case of `COc1cccc2c1C(=O)c1c(O)c3c(c(O)c1C2=O)C[C@@](O)(C(=O)CO)C[C@@H]3O[C@H]1C[C@H](N)[C@H](O)[C@H](C)O1`, the Potency was 1.72 µM (active).

Regarding `CS(=O)(=O)c1ccc(C(=O)Nc2ccc(Cl)c(-c3ccccn3)c2)c(Cl)c1`, the “activity change, negative = viability loss” value was 5.55%.

In the case of `C1CCC(C(CC2CCCCN2)C2CCCCC2)CC1` (configuration not stated), the Potency was 24.3 µM (active).

Regarding `CCN(CC)CCNC(=O)c1c(C)[nH]c(/C=C2\C(=O)Nc3ccc(F)cc32)c1C`, the Potency was 25.1 µM (active).

`CC1(C)[C@@H](O)CC[C@]2(C)[C@H]3C(=O)C=C4[C@@H]5C[C@@](C)(C(=O)O)CC[C@]5(C)CC[C@@]4(C)[C@]3(C)CC[C@@H]12`: the “activity change, negative = viability loss” value was 12.5%.

In the case of `Cc1cc(SCc2sc(-c3ccc(C(F)(F)F)cc3)nc2C)ccc1OCC(=O)O`, the “activity change, negative = viability loss” value is -3.41%.

On to `FC(F)(F)c1ccc(/C=C/c2nc(COc3ccc(CCCCn4ccnn4)cc3)co2)cc1`, for which the Potency was 24.3 µM (active).

For the compound `OC[C@H]1O[C@@H](n2cnc3c(=S)nc[nH]c32)[C@H](O)[C@@H]1O`, the Potency was 4.85 µM (active).

Regarding `CNC1CCC(N(Cc2cccc(-c3ccncc3)c2)C(=O)c2sc3ccccc3c2Cl)CC1` (configuration not stated), the Potency was 24.3 µM (active).

`CC(Oc1cc(-n2cnc3ccc(CN4CCN(C)CC4)cc32)sc1C(N)=O)c1ccccc1C(F)(F)F` (configuration not stated): the Potency is 3.43 µM (active).

Regarding `Cc1nc(Nc2ncc(C(=O)Nc3c(C)cccc3Cl)s2)cc(N2CCN(CCO)CC2)n1`, the Potency is 13.7 µM (active).

For `NC1(c2ccc(-c3nc4ccn5c(=O)[nH]nc5c4cc3-c3ccccc3)cc2)CCC1`, the “activity change, negative = viability loss” value was -4.22%.

As for `COc1cc(Nc2ncc3c(n2)-c2ccc(Cl)cc2C(c2c(F)cccc2OC)=NC3)ccc1C(=O)O`, the “activity change, negative = viability loss” value is 22.5%.

`CC[C@@]1(O)C(=O)OCc2c1cc1n(c2=O)Cc2cc3cc(O)ccc3nc2-1`: the Potency was 0.0544 µM (active).

Turning to `CO[C@@]12[C@H](COC(N)=O)C3=C(C(=O)C(C)=C(N)C3=O)N1C[C@@H]1N[C@@H]12`, the “activity change, negative = viability loss” value is 12.2%.

For the compound `C[C@]12CCC(=O)C=C1[C@@H]1C[C@@H]1[C@H]1[C@@H]3[C@@H]4C[C@@H]4[C@@]4(CCC(=O)O4)[C@@]3(C)CC[C@@H]12`, the “activity change, negative = viability loss” value is -1.03%.

For the compound `COc1ccc2c(c1)c(CC(=O)O)c(C)n2C(=O)c1ccc(Cl)cc1`, the “activity change, negative = viability loss” value was -5.45%.

The record behind these values is PubChem BioAssay AID1345085 (National Center for Advancing Translational Sciences (NCATS), 2018).
